The target of experiment [1] is Bile acid receptor (Homo sapiens) (UniProt Q96RI1). Briefly: qHTS assay for small molecule antagonists of farnesoid X receptor signaling (AID 588526; calls by dose curve; further: on the % scale 0 is the no-effect control and ±100 the full control effect). A digest of the protocol:
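Beta-lactamase reporter antagonist mode: HEK293T FXR-UAS-bla cells, titrated compound, CDCA stimulation, 16 h 37 C, CCF4 dye 2 h RT. Data normalized to CDCA 50 uM and DMSO; Hill-fit IC50.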

Experiment [2] concerns the target Glucocorticoid receptor (Homo sapiens) (UniProt P04150). Briefly: qHTS assay for small molecule agonists of glucocorticoid receptor signaling (AID 588532; active means well fitted curve in the direction sought with a large enough effect in the signal ratio, with a control signal flat; the % refers to the signal ratio;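 further: 100% = dexamethasone at 0.1 µM and 0% = DMSO only wells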). As to conditions: HeLa MMTV-bla, beta-lactamase ratio, agonist, 18 h; stronger effect = higher value; percent of dexamethasone control, DMSO zero. A digest of the protocol:
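Quantitative HTS using CellSensor MMTV-bla HeLa cells in charcoal/dextran-treated serum; compounds tested up to 92 uM. After 18 h at 37 C, CCF4 dye reported reporter induction.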
In general terms: In qHTS, concentration-response curves come from the screen itself.

Experiment [3] can be described thus: qHTS assay for small molecule antagonists of peroxisome proliferator-activated receptor delta signaling (AID 588535; active means well fitted inhibition curve with a large enough effect in the signal ratio, with a control signal flat, not every such curve was filed as active; the % refers to the signal ratio;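 on max response: cells co-treated with a PPAR-delta agonist as stimulator during compound exposure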). The note with it: HEK293T PPARd-UAS-bla, beta-lactamase FRET ratio, 18 h; 460 nm channel. A digest of the protocol:
(§1)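 Antagonist-mode qHTS using GeneBLAzer PPAR-delta-UAS-bla HEK293T cells; compound exposure 18 hrs at 37 C over a titration. Ratiometric CCF4 fluorescence at 460/530 nm; concentration-response points fitted to the Hill equation.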

Experiment [4] concerns the target Peroxisome proliferator-activated receptor delta (Homo sapiens) (UniProt Q03181). Described as above. A digest of the protocol: as §1
Experiment [5] deals with Peroxisome proliferator-activated receptor gamma (Homo sapiens) (UniProt P37231). Briefly: qHTS assay for small molecule antagonists of peroxisome proliferator-activated receptor gamma signaling (AID 588537; active means well fitted inhibition curve with a large enough effect in the signal ratio, with a control signal flat, not every such curve was filed as active; the % refers to the signal ratio;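 further: reporter cells co-stimulated with 50 nM rosiglitazone agonist during compound treatment; % of control where 0% means no effect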). The procedure, abridged: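 Cell-based beta-lactamase assay; GW9662 served as the antagonist control. Stimulation used rosiglitazone, final 50 nM, 16 h, 37 C.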
In experiment [6] the target is Vitamin D3 receptor (Homo sapiens) (UniProt P11473). Briefly: qHTS assay for small molecule antagonists of vitamin D receptor signaling (AID 588541; calls by dose curve;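 further: receptor activated by calcitriol during compound treatment; series mostly up to about 77 µM; on the % scale 0 is the no-effect control and ±100 the full control effect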). The procedure, abridged:
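Antagonist-mode beta-lactamase reporter assay: HEK293T VDR-UAS-bla cells were exposed to titrated compound alongside 1-alpha,25-dihydroxyvitamin D3 at 3 nM final for 16 h. Values were normalized to the 50 nM agonist control and DMSO basal, with IC50 and efficacy from Hill equation fits.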

Experiment [7] has the same target. Briefly: qHTS assay for small molecule agonists of vitamin D receptor signaling (AID 588543; calls by dose curve;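 further: 0% = DMSO basal and 100% = reference agonist control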). The procedure, abridged: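 Measured: β-lactamase reporter activity (CCF4, 405 nm excitation, 460/530 nm emission) in HEK293T VDR-UAS-bla cells after 16 h compound exposure at 37 °C. Normalization against 50 nM 1α,25-dihydroxyvitamin D3 and DMSO; Hill-fit EC50.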
Experiment [8] can be described thus: qHTS assay for small molecule agonists of retinoid X receptor alpha signaling (AID 588544; calls by dose curve;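 on activation: 0% = DMSO basal wells and 100% = reference agonist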). As to conditions: HEK293T RXRa-UAS-bla, beta-lactamase reporter, 18 h; 530 nm emission.
Experiment [9] addresses Retinoic acid receptor RXR-alpha (Homo sapiens) (UniProt P19793). The description is as above.
For experiment [10], the target named is Thyroid hormone receptor beta (Homo sapiens) (UniProt P10828). Briefly: qHTS assay for small molecule agonists of thyroid hormone receptor beta signaling (AID 588545; calls by dose curve;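 further: 0% = DMSO only and 100% = 10 nM T3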). A digest of the protocol: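 TR-UAS-bla-GripTite HEK 293 cells in medium with 2% charcoal/dextran FBS, 0.1 mM NEAA and 1 mM sodium pyruvate were treated with titrated compounds for 18 hrs at 37 C. Beta-lactamase reporter was read with CCF4 dye (ex 405, em 460/530 nm); EC50 from Hill fits.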

Experiment [11] shares this target. Nature of the experiment: qHTS assay for small molecule antagonists of thyroid hormone receptor beta signaling (AID 588547; active means well fitted inhibition curve with a large enough effect in the signal ratio, with a control signal flat, not every such curve was filed as active; the % refers to the signal ratio;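 further: cells stimulated with 0.4 nM T3 agonist during compound exposure; series mostly up to about 77 µM; on the % scale 0 is the no-effect control and ±100 the full control effect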). The note with it: TR-UAS-bla HEK293, beta-lactamase ratio, antagonist mode, 18 h. The procedure, abridged:
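Inhibition of T3-driven (0.4nM final) beta-lactamase reporter activity was measured over 0.59 nM to 92 uM compound after 18 h at 37 C. The cells were GripTite HEK293 TR-UAS-bla in charcoal/dextran-stripped serum, with CCF4 ratio read-out and IC50 from Hill fits.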

Experiment [12] concerns the target Luciferin 4-monooxygenase (Photinus pyralis) (UniProt P08659). Nature of the experiment: Biochemical firefly luciferase enzyme assay for NPC (AID 624030).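 Further: purified P. pyralis luciferase at 10 nM with luciferin and ATP substrate; series mostly up to about 59 µM; 0% = DMSO and -100% = full luciferase inhibition by PTC124 control; nearly all actives have a fitted effect of over 70% in size.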 A digest of the protocol:
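Direct inhibition of firefly luciferase enzyme (10 nM final, 50 mM Tris Acetate) assessed by luminescence within 5 minutes. Percent activity scaled between DMSO and PTC124 positive control, with concentration-effect curves classified by fit quality and response.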

A short description of experiment [13]: qHTS assay for small molecule agonists of the antioxidant response element (ARE) signaling pathway (AID 651741; active means well fitted activation curve with a large enough effect in the signal ratio; the % refers to the signal ratio; further: potency means the concentration at half of the fitted maximal effect). The procedure, abridged: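 Agonist activity is measured as ARE-driven beta-lactamase expression in a stable HepG2 reporter line, using 16 h compound treatment at 37 C and a FRET substrate fluorescence readout after 2 h.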
Experiment [14] can be described thus: qHTS assay for small molecule activators of the p53 signaling pathway (AID 651743; active means well fitted activation curve with a large enough effect in the signal ratio, not every such curve was filed as active; the % refers to the signal ratio; further: series mostly up to about 92 µM; % of control where 0% means no effect). As to conditions: HCT-116 p53RE-bla, beta-lactamase FRET ratio, 16 h; stronger effect = higher value. The procedure, abridged: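 A beta-lactamase reporter under p53 response element control, stably carried by HCT-116 cells, reported pathway activation. Test compounds were applied for 16 hours at 37 C, and fluorescence was measured 2 hours after adding the B/G FRET substrate.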

Experiment [15] in a line: qHTS assay for environmental chemicals that activate the Aryl hydrocarbon Receptor (AhR) signaling pathway (AID 651777). Further: % of control where 0% means no effect; nearly all actives have a fitted effect of over 15% in size. The note with it: 1A2-DRE human hepatoma cells, luciferase, 24 h; stronger effect = higher value. The procedure, abridged: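 1A2-DRE human hepatoma reporter line; 1,200 cells/well; cmpd or DMSO 24 h, 37 C/5% CO2; One-Glo 30 min RT; luciferase lum.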
In experiment [16] the target is Peroxisome proliferator-activated receptor alpha (Homo sapiens) (UniProt Q07869). Nature of the experiment: qHTS assay for small molecule agonists of the peroxisome proliferator-activated receptor alpha (PPARalpha) signaling pathway (AID 651778). Further: % of control where 0% means no effect. The note with it: PathHunter PPARalpha complementation, chemiluminescence, 6 h; stronger effect = higher value. A digest of the protocol: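 Chemiluminescence from complemented enzyme reported PPARalpha activation in cells after 6 hr of compound treatment at 37 C. The detection reagent was incubated for 60 min at room temperature, and compounds were scored as agonists.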

Experiment [17] can be described thus: qHTS assay for small molecule agonists of the antioxidant response element (ARE) signaling pathway measured by Nrf2-dependant transcriptional activity - cell viability counter screen (AID 720653; active means well fitted curve in the direction sought with a large enough effect in the repeat runs; an effect the other way counts as inactive or inconclusive; further: on the % scale 0 is the no-effect control and ±100 the full control effect). As to conditions: ARE-bla HepG2 viability, CellTiter-Glo ATP luminescence, 16 h; stronger effect = lower value. A digest of the protocol: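 Cytotoxicity counter screen: intracellular ATP quantified by CellTiter-Glo luminescence in the same ARE-bla HepG2 plates, after 16 h compound exposure and a 2 h beta-lactamase substrate step.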

Experiment [18] in a line: qHTS Assay for Identifying Gametocytocidal Compounds (AID 743244).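 Further: on the % scale 0 is the no-effect control and ±100 the full control effect; actives lower the fluorescent signal which means gametocytes are killed.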 As to conditions: P. falciparum 3D7 stage III-V gametocytes, alamarBlue, 72 h; max response: stronger effect = lower value. A digest of the protocol: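 P. falciparum 3D7 stage III–V gametocytes (20,000 cells/well) were exposed to compounds for 72 h at 37 °C, 5% CO2. AlamarBlue was then added for 24 h; decreased resorufin fluorescence (Ex 525/Em 598 nm) indicated loss of viability.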

Experiment [19] in a line: qHTS assay for cell viability of HEK293 cells (AID 743288). Further: on the % scale 0 is the no-effect control and ±100 the full control effect; nearly all actives have a fitted effect of over 50% in size. The note with it: ATP luminescence (CellTiter-Glo), 18 h, stronger effect = lower value. The procedure, abridged: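 HEK293, 18 h, 37 C, ATP luminescence. Cells at 2,000/well were allowed at least 5 h to settle before dosing; CellTiter-Glo developed 30 min at RT.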
Experiment [20] can be described thus: qHTS assay for cell viability of the p53RE-bla HCT-116 cell line (AID 743292). Further: on the % scale 0 is the no-effect control and ±100 the full control effect; nearly all actives have a fitted effect of over 55% in size. The procedure, abridged: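 HCT-116 p53RE-bla cells seeded 4,000/well; 5 h at 37 C; compound (DMSO) added; 16 h at 37 C; CellTiter-Glo added, 30 min RT; luminescence read.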
Experiment [21] has as its target Cytochrome P450 2C9 (Homo sapiens) (UniProt P11712). Nature of the experiment: Cytochrome P450 family 2 subfamily C member 9 (CYP2C9) small molecule antagonists: luciferase biochemical (cell-free) qHTS assay (AID 1645842; active means well fitted curve in the direction sought with a large enough effect in the repeat runs; an effect the other way counts as inactive or inconclusive; further: nearly all actives have a fitted effect of over 55% in size; further: potency means the concentration at half of the fitted maximal effect). A digest of the protocol: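 P450-Glo CYP2C9 system: proluciferin substrate with enzyme in mix containing 0.4% BSA, 10 min at room temperature, then NADPH regeneration solution added and incubated 1 h at 37C. Detection reagent stopped reaction; luminescence read after 20 min as RLU.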

The target in experiment [22] is Nuclear receptor subfamily 1 group I member 2 (Rattus norvegicus) (UniProt Q9R1A7). Briefly: qHTS assay for small molecule activators of the rat pregnane X receptor (rPXR) signaling pathway (AID 651751; call rule not given here; further: 0% is about no effect). As to conditions: rPXR reporter cells, luciferase (One-Glo), 24 h.
Experiment [23] concerns the target Glutathione peroxidase 1 (Homo sapiens) (UniProt P07203). Nature of the experiment: Primary qHTS Assay for Inhibitors of Recombinant Selenoprotein Glutathione Peroxidase 1 (GPX1) (AID 1845191). Further: nearly all actives have a fitted effect of over 65% in size. The procedure, abridged: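 NADPH consumption tracked by fluorescence at 340/450 nm between t=0 and t=15 min, room temperature. Final mix: 10 nM GPX1, 100 nM glutathione reductase, 1 mM GSH, 0.5 mM NADPH, 0.5 mM cumene hydroperoxide, 0.01% BSA; 30 min compound–enzyme preincubation.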

Experiment [24] addresses Phospholipid hydroperoxide glutathione peroxidase GPX4 (Homo sapiens) (UniProt P36969). Briefly: Primary qHTS Assay for Inhibitors of Recombinant Selenoprotein Glutathione Peroxidase 4 (GPX4) (AID 1845192). Further: nearly all actives have a fitted effect of over 65% in size. The procedure, abridged: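 NADPH consumption followed by fluorescence at 340/450 nm, t=0 and after 15 min at room temperature. Reaction started with cumene hydroperoxide (0.5 mM final) after 30 min compound–GPX4 preincubation; final 200 nM GPX4, 100 nM GR, 1 mM GSH, 0.5 mM NADPH.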

Experiment [25] has as its target N-terminal Xaa-Pro-Lys N-methyltransferase 1 (Homo sapiens) (UniProt Q9BV86). Nature of the experiment: Confirmatory qHTS for Inhibitors of N-terminal methyltransferase 1 (NTMT1): MTaseGlo Assay (AID 1645874). Further: potency means the concentration at half of the fitted maximal effect; nearly all actives have a fitted effect of over 65% in size. The procedure, abridged: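 MTase-Glo luminescence measured SAH formed by 125 nM NTMT1 from 100 uM SAM and 1 uM SPKRIA peptide over 30 min at room temperature, following 15 min compound preincubation. Percent inhibition against no-enzyme and DMSO controls gave 4-parameter Hill fits.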

The target in experiment [26] is Rap guanine nucleotide exchange factor 3 (Homo sapiens) (UniProt O95398). Nature of the experiment: Confirmatory qHTS for antagonist of cAMP-regulated guanine nucleotide exchange factor 3 (EPAC1) (AID 1645880).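 Further: plate controls were DMSO only for no effect and full effect of the ATA control for full effect; nearly all actives have a fitted effect of over 55% in size.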 The procedure, abridged:
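Released BODIPY-GDP fluoresces less than Rap1-bound BODIPY-GDP; the signal is followed at 480/540 nm at 5-min intervals over 30 min, after 5 min at room temperature. Reactions contain 100 nM EPAC1, 250 nM RAP1B-BODIPY-GDP and 50 uM GDP; results are normalized to ATA and DMSO.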

Experiment [27] has the same target. Nature of the experiment: Counterscreen qHTS for antagonist of cAMP-regulated guanine nucleotide exchange factor 3 (EPAC1) (AID 1645888). Further: % of control where 0% means no effect. A digest of the protocol:
(§2)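 Rap1B-BODIPY-GDP 250 nM + GDP 50 uM; cpds 7-pt, final 9.74 nM–152 uM (activator mode) or from 7.32 nM upwards (inhibitor mode); RT; FI 480/540 nm at 5 and 30 min, then ± cAMP, reread.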
For orientation: The purpose of a counterscreen is to sort out artefacts and off-target activity.

For experiment [28] the target is unchanged. Nature of the experiment: Counterscreen qHTS for agonist of cAMP-regulated guanine nucleotide exchange factor 3 (EPAC1) (AID 1645889). Further: potency means the concentration at half of the fitted maximal effect; nearly all actives have a fitted effect of over 40% in size. A digest of the protocol:
as §2

Results filed as inconclusive are left out. Activity calls are given as the source filed them. Unless noted, the call rests on the fitted dose curve; in most records, active means well fitted curve in the direction sought with a large enough effect; inconclusive means small, poorly fitted or top-dose-only effect, or another doubt; inactive means no such curve, though single readings can be large; an effect the other way counts as inactive or inconclusive.

Sequence of Cytochrome P450 2C9 (Homo sapiens) (P11712 whole entry, looked up): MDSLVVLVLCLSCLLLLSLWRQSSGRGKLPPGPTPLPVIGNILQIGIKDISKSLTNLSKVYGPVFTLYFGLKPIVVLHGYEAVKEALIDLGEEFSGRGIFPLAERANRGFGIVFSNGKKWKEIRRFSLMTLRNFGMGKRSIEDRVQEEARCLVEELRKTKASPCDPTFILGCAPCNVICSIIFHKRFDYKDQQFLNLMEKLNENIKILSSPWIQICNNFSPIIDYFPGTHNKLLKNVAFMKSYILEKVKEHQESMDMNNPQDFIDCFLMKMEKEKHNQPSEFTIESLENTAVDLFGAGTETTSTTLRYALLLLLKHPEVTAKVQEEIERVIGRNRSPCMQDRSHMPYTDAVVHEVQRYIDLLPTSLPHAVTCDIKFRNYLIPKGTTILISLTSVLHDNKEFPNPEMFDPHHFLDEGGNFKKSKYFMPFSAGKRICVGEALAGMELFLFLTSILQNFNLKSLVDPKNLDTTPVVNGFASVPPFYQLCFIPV
Sequence of Vitamin D3 receptor (Homo sapiens) (P11473 whole entry, looked up): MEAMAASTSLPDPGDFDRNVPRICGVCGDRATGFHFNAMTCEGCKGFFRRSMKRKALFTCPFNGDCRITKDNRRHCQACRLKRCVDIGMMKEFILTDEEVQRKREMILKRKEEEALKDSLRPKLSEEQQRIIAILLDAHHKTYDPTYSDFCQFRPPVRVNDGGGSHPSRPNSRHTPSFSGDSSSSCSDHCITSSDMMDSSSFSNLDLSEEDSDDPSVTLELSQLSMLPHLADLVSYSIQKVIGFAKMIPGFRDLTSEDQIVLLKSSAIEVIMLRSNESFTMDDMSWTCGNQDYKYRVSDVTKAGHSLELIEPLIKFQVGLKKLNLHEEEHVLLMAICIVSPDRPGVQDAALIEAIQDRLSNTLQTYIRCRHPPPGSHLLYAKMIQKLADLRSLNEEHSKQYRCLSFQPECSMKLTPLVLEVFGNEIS
Sequence of N-terminal Xaa-Pro-Lys N-methyltransferase 1 (Homo sapiens) (Q9BV86 whole entry, looked up): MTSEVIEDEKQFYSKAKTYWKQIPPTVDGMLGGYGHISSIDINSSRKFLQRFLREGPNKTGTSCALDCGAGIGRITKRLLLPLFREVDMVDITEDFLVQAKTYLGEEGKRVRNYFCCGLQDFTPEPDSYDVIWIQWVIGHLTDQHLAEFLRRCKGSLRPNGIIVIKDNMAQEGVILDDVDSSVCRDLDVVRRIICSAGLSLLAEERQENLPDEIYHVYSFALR
Sequence of Rap guanine nucleotide exchange factor 3 (Homo sapiens) (O95398 whole entry, looked up): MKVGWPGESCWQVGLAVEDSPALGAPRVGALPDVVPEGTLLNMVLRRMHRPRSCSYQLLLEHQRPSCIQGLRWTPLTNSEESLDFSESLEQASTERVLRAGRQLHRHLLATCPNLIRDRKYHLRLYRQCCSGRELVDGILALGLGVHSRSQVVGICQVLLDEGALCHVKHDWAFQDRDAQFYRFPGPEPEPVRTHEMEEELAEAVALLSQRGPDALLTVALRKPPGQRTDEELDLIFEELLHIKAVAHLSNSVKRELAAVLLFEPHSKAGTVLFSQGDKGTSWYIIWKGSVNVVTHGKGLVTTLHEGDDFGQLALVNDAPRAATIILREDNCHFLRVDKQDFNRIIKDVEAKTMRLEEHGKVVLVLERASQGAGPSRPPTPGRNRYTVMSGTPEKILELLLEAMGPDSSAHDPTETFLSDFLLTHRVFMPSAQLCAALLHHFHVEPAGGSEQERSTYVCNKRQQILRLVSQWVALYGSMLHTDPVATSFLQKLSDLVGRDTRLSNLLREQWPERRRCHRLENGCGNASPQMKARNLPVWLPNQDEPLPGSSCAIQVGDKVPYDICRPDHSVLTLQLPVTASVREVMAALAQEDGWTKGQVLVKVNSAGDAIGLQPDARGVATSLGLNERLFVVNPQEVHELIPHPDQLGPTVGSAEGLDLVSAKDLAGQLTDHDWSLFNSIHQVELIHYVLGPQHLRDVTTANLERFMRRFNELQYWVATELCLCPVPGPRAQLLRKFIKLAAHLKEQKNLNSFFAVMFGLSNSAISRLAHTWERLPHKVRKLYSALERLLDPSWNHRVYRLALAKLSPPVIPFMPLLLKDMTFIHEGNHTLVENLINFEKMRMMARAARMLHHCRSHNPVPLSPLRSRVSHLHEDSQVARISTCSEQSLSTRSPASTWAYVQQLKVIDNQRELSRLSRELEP
Sequence of Thyroid hormone receptor beta (Homo sapiens) (P10828 whole entry, looked up): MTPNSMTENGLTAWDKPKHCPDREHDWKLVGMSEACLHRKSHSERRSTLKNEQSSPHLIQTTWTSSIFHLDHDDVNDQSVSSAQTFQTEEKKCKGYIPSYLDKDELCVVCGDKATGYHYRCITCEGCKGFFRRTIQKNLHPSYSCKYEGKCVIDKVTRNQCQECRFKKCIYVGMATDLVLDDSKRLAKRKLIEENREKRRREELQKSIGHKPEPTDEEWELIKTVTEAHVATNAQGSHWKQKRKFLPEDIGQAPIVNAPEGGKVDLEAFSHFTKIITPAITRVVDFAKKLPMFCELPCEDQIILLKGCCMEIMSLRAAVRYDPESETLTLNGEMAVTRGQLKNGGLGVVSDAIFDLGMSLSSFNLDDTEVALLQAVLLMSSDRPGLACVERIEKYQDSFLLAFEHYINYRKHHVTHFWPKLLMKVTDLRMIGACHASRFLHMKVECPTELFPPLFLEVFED
Sequence of Peroxisome proliferator-activated receptor delta (Homo sapiens) (Q03181 whole entry, looked up): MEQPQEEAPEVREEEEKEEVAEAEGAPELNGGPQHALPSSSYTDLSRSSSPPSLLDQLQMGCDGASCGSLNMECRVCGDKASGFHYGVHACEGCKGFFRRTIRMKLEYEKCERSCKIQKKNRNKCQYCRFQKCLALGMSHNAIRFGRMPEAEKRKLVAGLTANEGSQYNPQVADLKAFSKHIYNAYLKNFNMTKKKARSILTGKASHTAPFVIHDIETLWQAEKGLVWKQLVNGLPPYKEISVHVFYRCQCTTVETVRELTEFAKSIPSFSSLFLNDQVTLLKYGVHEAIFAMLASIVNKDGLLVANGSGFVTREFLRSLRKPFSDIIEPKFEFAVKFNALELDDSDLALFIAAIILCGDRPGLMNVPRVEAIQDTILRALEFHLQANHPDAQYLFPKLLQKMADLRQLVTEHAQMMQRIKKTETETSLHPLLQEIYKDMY
Sequence of Glutathione peroxidase 1 (Homo sapiens) (P07203 whole entry, looked up): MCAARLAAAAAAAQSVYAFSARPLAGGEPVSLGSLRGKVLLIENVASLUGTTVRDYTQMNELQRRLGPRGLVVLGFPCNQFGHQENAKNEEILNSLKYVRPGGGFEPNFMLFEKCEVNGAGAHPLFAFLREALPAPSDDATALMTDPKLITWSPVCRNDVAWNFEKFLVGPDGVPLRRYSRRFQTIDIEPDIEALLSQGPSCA
Sequence of Phospholipid hydroperoxide glutathione peroxidase GPX4 (Homo sapiens) (P36969 whole entry, looked up): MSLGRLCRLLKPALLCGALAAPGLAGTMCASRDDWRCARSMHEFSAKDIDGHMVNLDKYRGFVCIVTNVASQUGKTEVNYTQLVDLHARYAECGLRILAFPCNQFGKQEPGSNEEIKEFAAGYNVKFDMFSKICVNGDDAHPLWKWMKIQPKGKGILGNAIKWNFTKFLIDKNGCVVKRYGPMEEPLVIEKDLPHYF
Sequence of Peroxisome proliferator-activated receptor alpha (Homo sapiens) (Q07869 whole entry, looked up): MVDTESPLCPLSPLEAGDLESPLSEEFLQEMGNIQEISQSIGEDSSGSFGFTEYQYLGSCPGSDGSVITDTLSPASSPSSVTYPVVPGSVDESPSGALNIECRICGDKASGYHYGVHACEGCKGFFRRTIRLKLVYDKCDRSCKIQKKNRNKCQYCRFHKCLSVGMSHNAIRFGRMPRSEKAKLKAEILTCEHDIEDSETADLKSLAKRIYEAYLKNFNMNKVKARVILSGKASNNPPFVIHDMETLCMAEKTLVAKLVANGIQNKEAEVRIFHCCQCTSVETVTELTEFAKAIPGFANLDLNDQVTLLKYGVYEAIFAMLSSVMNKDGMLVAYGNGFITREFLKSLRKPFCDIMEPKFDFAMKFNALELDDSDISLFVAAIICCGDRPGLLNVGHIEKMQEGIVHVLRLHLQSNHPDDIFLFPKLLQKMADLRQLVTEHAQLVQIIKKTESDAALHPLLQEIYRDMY
Sequence of Bile acid receptor (Homo sapiens) (Q96RI1 whole entry, looked up): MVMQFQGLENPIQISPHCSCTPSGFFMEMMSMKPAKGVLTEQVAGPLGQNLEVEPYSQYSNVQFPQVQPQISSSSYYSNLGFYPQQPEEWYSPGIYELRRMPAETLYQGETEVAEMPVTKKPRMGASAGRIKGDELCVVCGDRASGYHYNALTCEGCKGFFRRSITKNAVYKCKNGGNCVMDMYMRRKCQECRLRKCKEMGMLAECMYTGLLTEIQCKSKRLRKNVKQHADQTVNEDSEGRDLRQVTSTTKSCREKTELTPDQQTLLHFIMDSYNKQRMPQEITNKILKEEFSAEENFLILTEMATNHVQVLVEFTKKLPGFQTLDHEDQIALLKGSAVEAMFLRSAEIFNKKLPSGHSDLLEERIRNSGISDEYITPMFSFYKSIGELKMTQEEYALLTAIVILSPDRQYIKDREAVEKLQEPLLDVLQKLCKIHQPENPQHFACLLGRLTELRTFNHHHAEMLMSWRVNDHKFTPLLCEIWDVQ
Sequence of Retinoic acid receptor RXR-alpha (Homo sapiens) (P19793 whole entry, looked up): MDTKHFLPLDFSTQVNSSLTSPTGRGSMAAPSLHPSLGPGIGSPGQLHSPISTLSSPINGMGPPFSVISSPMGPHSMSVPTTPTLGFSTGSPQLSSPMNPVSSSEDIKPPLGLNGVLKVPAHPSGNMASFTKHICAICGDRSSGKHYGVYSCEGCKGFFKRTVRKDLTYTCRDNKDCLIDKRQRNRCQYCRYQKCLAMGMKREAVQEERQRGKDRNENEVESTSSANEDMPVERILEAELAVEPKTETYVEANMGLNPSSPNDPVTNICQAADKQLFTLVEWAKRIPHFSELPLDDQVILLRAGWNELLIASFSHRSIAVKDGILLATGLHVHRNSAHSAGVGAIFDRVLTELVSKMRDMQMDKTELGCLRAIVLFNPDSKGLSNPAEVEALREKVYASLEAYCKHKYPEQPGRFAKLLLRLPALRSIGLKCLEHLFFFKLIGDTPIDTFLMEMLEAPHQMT

Turning to `CCCOC(=O)c1cc(O)c(O)c(O)c1`, the result in experiment [1], in experiment [4], in [5], in experiment [6], in [7] and in experiment [9] was inactive. Moreover, the call in experiment [10] and in [20] was inactive. For the same compound, the activation in experiment [2] is -7.56% (inactive); in [14] it was -0.803% (inactive); in experiment [15], 4.88% (inactive). For the same compound, the max response is 51.1% in experiment [3]; 14.7% in experiment [8]; 0.0423% (inactive) in [16]; -15.7% (inactive) in experiment [17]; 14.7% (inactive) in experiment [18]; -23.3% (inactive) in [19]. Besides, the max response in experiment [22] is -2.93% (inactive). Also, in experiment [11], the activity change % (negative = inhibition) is 5.53% (inactive). The Potency entry in [12] and in experiment [21] was “inactive” throughout. Moreover, in [13], the Potency was 9.69 µM (active).

As to `CC(C)[C@H]1CC[C@H](C)C[C@H]1O`, the Potency entry in experiment [21], in experiment [23] and in experiment [24] was “inactive” in each case.

As for `Cc1ccc(NC(=O)Cn2c(=O)n(CCC(=O)NCc3ccc4c(c3)OCO4)c(=O)c3sccc32)c(C)c1`, in experiment [21], the Potency is 2.13 µM (active).

As to `CCOc1cc(C(=O)Nc2ccc(-c3nc4ncccc4o3)cc2C)cc(OCC)c1OCC`, the Potency in experiment [21] is 7.56 µM (active).

In the case of `Cc1cccc(NC(=O)c2sc3nc(-c4cc5ccc(O)cc5oc4=O)[nH]c(=O)c3c2C)c1`, the Potency was 6.02 µM (active) in [25] and 50.1 µM (active) in experiment [28]. For the same compound, the Potency result in [26] and in [27] was “inactive” each time.

As to `CC(C)CCNc1ncnc2c1cnn2-c1cccc(Cl)c1`, in [25], the Potency is 14.1 µM (active).

The values above are taken from PubChem BioAssay (NCATS).
